# Tests used:
# Experiment in all cases: DAPPL (digital affinity profiling via proximity ligation, sequencing); 10 mM Tris-HCl pH 7.5, 50 mM NaCl, 1 mM DTT, 4% glycerol, room temperature, 30 min; GST-TFs on glutathione beads, 16-mer random dsDNA library, 0.1% formaldehyde crosslink after washing; high values mean tight binding
# Conditions in all cases: protein: recombinant; tags: N-terminal GST; dsDNA, one strand shown
# FLI1 = target: T1, FLI1 (Homo sapiens, UniProt Q01543 1-452)
# T1 sequence: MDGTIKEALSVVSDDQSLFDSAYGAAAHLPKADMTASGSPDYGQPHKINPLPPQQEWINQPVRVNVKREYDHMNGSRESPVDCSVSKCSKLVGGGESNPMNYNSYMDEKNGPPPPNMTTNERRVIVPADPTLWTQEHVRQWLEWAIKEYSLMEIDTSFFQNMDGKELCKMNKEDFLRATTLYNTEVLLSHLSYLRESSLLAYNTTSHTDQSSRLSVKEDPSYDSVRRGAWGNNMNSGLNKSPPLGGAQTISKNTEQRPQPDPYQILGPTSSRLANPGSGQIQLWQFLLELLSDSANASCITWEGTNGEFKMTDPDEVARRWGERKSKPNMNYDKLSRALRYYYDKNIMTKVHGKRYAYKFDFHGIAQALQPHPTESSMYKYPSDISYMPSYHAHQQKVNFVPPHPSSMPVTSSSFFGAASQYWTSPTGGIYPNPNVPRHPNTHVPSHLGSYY
# Method in brief: (§1)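 Pools of DNA-barcoded human transcription factors, expressed in yeast as GST fusions on glutathione beads and combined with a tag-only sample, were incubated with 200 nmole of a 16-mer random double-stranded DNA library. Incubation took 30 min at room temperature in Tris/NaCl/DTT/glycerol buffer and was followed by washing, 0.1% formaldehyde crosslinking, proximity ligation (BsaI/T4 ligase, 1 h, 37 °C), PCR amplification and sequencing on an Illumina NextSeq500. Binding signal is the ratio of a hexamer's read frequency for a factor to its frequency for the tag-only sample.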
# ELK1 = target: T2, ELK1 (Homo sapiens, UniProt P19419 1-428)
# T2 sequence: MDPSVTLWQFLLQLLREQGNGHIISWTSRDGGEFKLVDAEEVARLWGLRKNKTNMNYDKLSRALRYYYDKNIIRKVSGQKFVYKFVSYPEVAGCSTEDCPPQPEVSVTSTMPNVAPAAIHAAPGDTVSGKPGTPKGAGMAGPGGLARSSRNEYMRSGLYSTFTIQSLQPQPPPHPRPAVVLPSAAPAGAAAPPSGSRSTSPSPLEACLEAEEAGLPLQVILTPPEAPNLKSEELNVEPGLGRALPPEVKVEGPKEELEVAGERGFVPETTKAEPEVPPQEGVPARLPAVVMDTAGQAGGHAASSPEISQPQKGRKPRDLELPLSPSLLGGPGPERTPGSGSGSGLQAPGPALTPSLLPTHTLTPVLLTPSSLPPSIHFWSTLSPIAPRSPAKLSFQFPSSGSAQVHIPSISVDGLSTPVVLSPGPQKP
# Method in brief: as §1
# GABPA = target: T3, GABPA (Homo sapiens, UniProt Q06546 1-454)
# T3 sequence: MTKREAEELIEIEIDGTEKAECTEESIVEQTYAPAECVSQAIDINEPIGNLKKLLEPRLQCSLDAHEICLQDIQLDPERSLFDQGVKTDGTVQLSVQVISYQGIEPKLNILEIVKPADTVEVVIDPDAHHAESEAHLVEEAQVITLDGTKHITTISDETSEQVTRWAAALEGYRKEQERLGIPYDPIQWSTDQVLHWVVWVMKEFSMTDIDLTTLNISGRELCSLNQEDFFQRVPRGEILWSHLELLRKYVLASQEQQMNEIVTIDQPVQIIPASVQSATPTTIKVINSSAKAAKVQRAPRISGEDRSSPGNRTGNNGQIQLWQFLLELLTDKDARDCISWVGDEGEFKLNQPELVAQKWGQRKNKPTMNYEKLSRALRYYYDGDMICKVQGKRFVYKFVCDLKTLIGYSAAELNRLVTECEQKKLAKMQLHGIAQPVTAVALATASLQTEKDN
# Method in brief: as §1
# ERG = target: T4, ERG (Homo sapiens, UniProt P11308 1-479)
# T4 sequence: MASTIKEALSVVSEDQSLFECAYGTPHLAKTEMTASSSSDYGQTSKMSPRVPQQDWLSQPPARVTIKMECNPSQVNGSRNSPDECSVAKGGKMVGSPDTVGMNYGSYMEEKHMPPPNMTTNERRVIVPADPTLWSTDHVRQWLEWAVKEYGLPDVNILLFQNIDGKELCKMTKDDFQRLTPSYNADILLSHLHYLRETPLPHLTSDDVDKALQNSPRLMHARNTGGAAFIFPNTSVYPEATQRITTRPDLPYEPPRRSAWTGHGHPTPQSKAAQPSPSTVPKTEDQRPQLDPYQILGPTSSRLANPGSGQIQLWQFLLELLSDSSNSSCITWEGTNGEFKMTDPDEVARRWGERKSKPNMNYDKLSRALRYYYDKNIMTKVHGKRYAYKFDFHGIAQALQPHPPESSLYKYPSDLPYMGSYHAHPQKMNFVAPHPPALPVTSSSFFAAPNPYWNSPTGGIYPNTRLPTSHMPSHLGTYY
# Method in brief: as §1
# ELF1 = ELF1 (Homo sapiens, UniProt P32519 1-619)
# Method in brief: as §1
# EHF = target: T5, EHF (Homo sapiens, UniProt Q9NZC4 1-300)
# T5 sequence: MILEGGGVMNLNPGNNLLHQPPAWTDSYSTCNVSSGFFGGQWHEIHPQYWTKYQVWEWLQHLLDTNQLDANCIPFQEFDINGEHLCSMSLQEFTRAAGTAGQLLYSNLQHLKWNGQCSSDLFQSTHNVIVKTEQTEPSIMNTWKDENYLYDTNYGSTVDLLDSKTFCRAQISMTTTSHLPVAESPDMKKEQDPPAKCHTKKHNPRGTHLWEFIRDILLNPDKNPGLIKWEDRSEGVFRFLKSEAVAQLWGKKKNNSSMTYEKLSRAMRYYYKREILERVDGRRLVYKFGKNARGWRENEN
# Method in brief: as §1
# SPI1 = SPI1 (Homo sapiens, UniProt P17947 1-270)
# Method in brief: as §1
# SPIB = SPIB (Homo sapiens, UniProt Q01892 1-262)
# Method in brief: as §1
# ELK3 = target: T6, ELK3 (Homo sapiens, UniProt P41970 1-407)
# T6 sequence: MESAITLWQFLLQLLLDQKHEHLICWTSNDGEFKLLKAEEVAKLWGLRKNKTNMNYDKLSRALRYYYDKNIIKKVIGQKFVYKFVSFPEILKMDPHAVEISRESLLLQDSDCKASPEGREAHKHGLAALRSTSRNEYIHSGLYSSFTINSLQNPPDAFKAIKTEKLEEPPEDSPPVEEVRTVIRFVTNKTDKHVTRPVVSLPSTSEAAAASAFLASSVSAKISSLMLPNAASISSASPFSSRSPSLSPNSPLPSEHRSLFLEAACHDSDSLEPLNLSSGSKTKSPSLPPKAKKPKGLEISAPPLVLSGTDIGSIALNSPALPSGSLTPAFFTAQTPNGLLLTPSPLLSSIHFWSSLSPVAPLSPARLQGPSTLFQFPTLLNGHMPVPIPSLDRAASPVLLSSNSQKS
# Method in brief: as §1
# SPIB, sequence (Q01892 whole entry): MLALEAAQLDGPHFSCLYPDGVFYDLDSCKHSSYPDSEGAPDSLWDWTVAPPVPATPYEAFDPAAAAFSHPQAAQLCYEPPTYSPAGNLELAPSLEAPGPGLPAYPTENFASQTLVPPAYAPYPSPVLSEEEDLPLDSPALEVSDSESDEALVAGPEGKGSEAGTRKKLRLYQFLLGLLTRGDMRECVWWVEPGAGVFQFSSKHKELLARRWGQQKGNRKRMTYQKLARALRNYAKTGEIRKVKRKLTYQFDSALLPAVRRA
# ELF1, sequence (P32519 whole entry): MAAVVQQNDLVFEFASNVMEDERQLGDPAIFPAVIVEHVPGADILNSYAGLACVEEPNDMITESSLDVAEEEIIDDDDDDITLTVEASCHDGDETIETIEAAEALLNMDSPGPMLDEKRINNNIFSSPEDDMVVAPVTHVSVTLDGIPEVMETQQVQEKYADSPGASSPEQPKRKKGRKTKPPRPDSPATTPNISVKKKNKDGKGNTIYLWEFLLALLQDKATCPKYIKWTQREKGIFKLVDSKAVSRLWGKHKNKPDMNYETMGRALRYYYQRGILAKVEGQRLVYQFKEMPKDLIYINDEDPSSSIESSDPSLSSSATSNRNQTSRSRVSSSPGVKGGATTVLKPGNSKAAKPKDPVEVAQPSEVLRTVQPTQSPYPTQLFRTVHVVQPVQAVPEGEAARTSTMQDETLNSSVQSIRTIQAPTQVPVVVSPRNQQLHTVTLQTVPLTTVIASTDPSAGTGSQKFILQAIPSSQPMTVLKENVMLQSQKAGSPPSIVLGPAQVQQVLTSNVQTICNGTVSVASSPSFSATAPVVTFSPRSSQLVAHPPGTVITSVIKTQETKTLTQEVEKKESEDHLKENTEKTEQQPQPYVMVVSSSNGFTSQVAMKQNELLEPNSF
sequence,measurement,setting,value
TTCAAG,binding signal,FLI1,"1.22 fold enrichment (6-mer frequency, TF over GST control)"
same,binding signal,ELK1,"1.22 fold enrichment (6-mer frequency, TF over GST control)"
same,binding signal,GABPA,"1.25 fold enrichment (6-mer frequency, TF over GST control)"
same,binding signal,ERG,"1.24 fold enrichment (6-mer frequency, TF over GST control)"
same,binding signal,ELF1,"1.28 fold enrichment (6-mer frequency, TF over GST control)"
same,binding signal,EHF,"1.3 fold enrichment (6-mer frequency, TF over GST control)"
same,binding signal,SPI1,"1.2 fold enrichment (6-mer frequency, TF over GST control)"
same,binding signal,SPIB,"1.29 fold enrichment (6-mer frequency, TF over GST control)"
same,binding signal,ELK3,"1.22 fold enrichment (6-mer frequency, TF over GST control)"

# From PMC7862700, “An all-to-all approach to the identification of sequence-specific readers for epigenetic DNA modifications on cytosine”
